Laboratory results from PubChem BioAssay (NCI).
“And” between values parts separate entries of the source, which are not always exact repeats. Equal values may be shown once. About 79,000 compounds went through this panel and 15% of them were active in at least one assay; those are over-represented in the sample as a whole. Values without a mark were called inactive. The source made the active and inactive calls. Rule as the data show it: active = growth inhibition above about 70%; inactive = the rest.

Legend:
[1] = NCI Yeast Anticancer Drug Screen. Data for the rad50 strain (AID 155);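 also: 0% = growth of vehicle-only cultures of the same strain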; settings: S. cerevisiae rad50 strain growth inhibition; at 50.0 µM; active compounds read high
Outline: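 A DNA repair-deficient yeast mutant serves as the test organism; compound-induced growth inhibition is calculated against vehicle-treated cells.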

[2] = NCI Yeast Anticancer Drug Screen. Data for the mec2-1 strain (AID 157); settings: S. cerevisiae mec2-1 strain, at 50.0 µM, active compounds read high
Outline: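 Readout is yeast growth inhibition, normalised to vehicle-treated controls, in the mec2-1 strain exposed to compound.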

[3] = NCI Yeast Anticancer Drug Screen. Data for the sgs1 mgt1 strain (AID 161);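 also: 0% = growth of cultures given vehicle only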; settings: S. cerevisiae sgs1 mgt1 strain, at 50.0 µM, active compounds read high
Outline: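 Yeast cells carrying a defined DNA-repair defect were exposed to test compounds. Growth inhibition was measured relative to vehicle-treated controls.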

[4] = NCI Yeast Anticancer Drug Screen. Data for the cln2 rad14 strain (AID 165);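 also: 0% = growth equal to vehicle treated cultures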; settings: S. cerevisiae cln2 rad14 strain, at 50.0 µM, active compounds read high
Outline: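 Relative to vehicle controls, growth inhibition of compound-treated cln2 rad14 yeast was recorded.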

[5] = NCI Yeast Anticancer Drug Screen. Data for the bub3 strain (AID 167); settings: S. cerevisiae bub3 mutant strain, at 50.0 µM, active compounds read high
Outline: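 Inhibition values come from growth of compound-treated mutant yeast normalised to vehicle-treated controls.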

[6] = NCI Yeast Anticancer Drug Screen. Data for the mlh1 rad18 strain (AID 175); settings: S. cerevisiae mlh1 rad18 strain growth inhibition; at 50.0 µM; active compounds read high
Outline: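 Test agents were incubated with a yeast strain of defined genotype (DNA damage repair defect). Inhibition of growth was derived by comparison with vehicle-exposed cultures.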

Structure (SMILES)	growth inhibition [1]	growth inhibition [2]	growth inhibition [3]	growth inhibition [4]	growth inhibition [5]	growth inhibition [6]
O=P(O)(O)c1ccccc1.[Zn+2]	13.9%	16.4%	-0.45%	-14%	18.1%	24.2%
NC(N)=NCCCCCCCCCCN=C(N)N	0.45%	-20.2%	-6.05%	8.4%	-2.35%	-10.3%
COc1cccc2c1C(=O)c1c(O)c3c(c(O)c1C2=O)CC(O)(C(C)=O)CC3OC1CC([N+](C)(C)C)C(O)C(C)O1 (configuration not stated)	97% (active)	98.5% (active)	97.9% (active)	92.5% (active)	98.3% (active)	95.8% (active)
O=c1cc[cH-]o1.[C-]#[O+].[C-]#[O+].[C-]#[O+].[C-]#[O+].[C-]#[O+].[C-]#[O+].[CH-]=O.[Co+2].[Co]	-14.5% and -3.2%	-4.15% and 4.75%	0.5% and -6.75%	-10.5% and 6.25%	-8.4% and 21.8%	9.6% and 4.05%
COc1cc2c(c(OC)c1OC)-c1ccc(O)cc1C(NC(C)=O)CC2 (configuration not stated)	-13.2%	-18.8%	-4.1%	17.4%	0.65%	31.2%
CC1C(=O)OC2CC[N+]3([O-])CC=C(COC(=O)C(C)(O)C1(C)O)C23 (configuration not stated)	-0.6%	-37.2%	-14.7%	-5.25%	-9.25%	-84.4%
O=C(O)COc1nc(Cl)c(Cl)cc1Cl	3.3%	6%	12.5%	-1.75%	15.6%	1.15%
C=C(C)C1(CC(C)C)C(=O)NC(=O)NC1=O	7.4% and 2.9%	6.4% and 0.4%	-7.55% and 1.75%	2.3% and -2.6%	-14.8% and 8.15%	-5.9% and -4.3%
NCC1OC(OC2C(CO)OC(OC3C(O)C(N)CC(N)C3OC3OC(CN)C(O)C(O)C3N)C2O)C(N)C(O)C1O (configuration not stated)	6.1%	2.3%	10.3%	3%	15.4%	6.8%
CC(=O)NC(ON1C(=O)COc2ccccc21)C(Cl)(Cl)Cl (configuration not stated)	27.6%	-16.8%	-13.2%	10.2%	26.6%	7.95%
COc1ccc(C(N)Cc2cc(OC)c(OC)c(OC)c2)cc1 (configuration not stated)	-14.9%	6.1%	2.9%	-10.5%	7.8%	-8.6%
ClC1=C(Cl)C2(Cl)C3C(C4(Cl)C(Cl)=C(Cl)C3(Cl)C4(Cl)Cl)C2(Cl)C1(Cl)Cl (configuration not stated)	-1.7%	-6.05%	9%	-71%	-2.4%	-11.8%
CCN1C2CCC1CC(=O)C2	0.95%	5.9%	-5.7%	-11.9%	-14.2%	7.85%
C[n+]1cccc(C2CCC[N+]2(C)C)c1 (configuration not stated)	4.4%	7.85%	8.15%	-10.9%	-9%	-4.6%
Cc1cc(C=C2C(=O)NC(=S)NC2=O)c(C)n1-c1ccccc1	14.3%	-4.6%	17.7%	-43.3%	8.6%	5.15%
O=[As]c1ccc(C(=O)O)cc1 (configuration not stated)	11.2%	-8.75%	0.2%	19.3%	-7.2%	23.2%
CCOP(O)(=S)OCC.[Yb]	22.4%	-2.45%	-1.1%	-22.7%	-1.35%	-7.4%
c1ccc(CN2C3CCCC2CC(c2ccccc2)C3)cc1 (configuration not stated)	79.8% (active)	63.9%	80.3% (active)	71.8% (active)	65.7%	85.5% (active)
CC(C)(C)C1COP(=O)(Oc2ccccc2)OC1 (configuration not stated)	2.35%	7.55%	-4.5%	-13.8%	19.4%	3.6%

Structure (SMILES)	growth inhibition [1]	growth inhibition [2]	growth inhibition [3]	growth inhibition [4]	growth inhibition [5]	growth inhibition [6]
OP(=S)(OCc1ccccc1)OCc1ccccc1	18.9%	19.6%	5.95%	-13.8%	17.9%	4.55%
CN(C)CCO	-21.4%	11.5%	4.55%	-1.65%	23.4%	35.4%
O=[N+]([O-])c1cc(Cl)ccc1O	0.2%	-5.65%	-6.5%	14.2%	-7.15%	3.75%
CCC1(CC(C)(C)Cl)C(=O)NC(=O)NC1=O	-4.55%	-7.7%	-21.4%	-30.7%	3.45%	-20%
Cn1cccc1-c1cccnc1	-23.8% and -4.7%	-34.6% and -4.95%	-4.8% and -7.45%	10.7% and 0.7%	-19.3% and 0.05%	-12.7% and -9.15%
COCC#CCN(C)C	-7.75%	-8.3%	-13.8%	2.85%	9.95%	-9.4%
CC(C)CCCC(C)[C@H]1CCC2[C@@H]3CCC4Cc5nc6c(nc5C[C@]4(C)C3CC[C@@]21C)CC1CC[C@@H]2C(CC[C@@]3(C)C2CC[C@@H]3O)[C@@]1(C)C6 (some centres not stated)	-7.05%	-37.7%	-12%	-7.9%	12.8%	7.95%
O=C(NC(Cc1ccccc1)C(=O)N(CCCl)CCCl)c1ccccc1 (configuration not stated)	-5.15%	-17.5%	16.7%	4.1%	-13.7%	23.4%
COc1ccc2c(c1OC)C[C@@H]1c3c(cc4c(c3-2)OCO4)CCN1C	21.2%	-30.2%	-23.6%	-14.6%	-0.6%	-56.5%
Cc1ccc(S(=O)(=O)CC([Se]C#N)c2ccccc2)cc1 (configuration not stated)	-21.1%	2.2%	-15.1%	-3.9%	-6.1%	1.45%
CCOC(=O)C1C(=O)CN2CCc3c([nH]c4ccccc34)C12C(=O)OCC (configuration not stated)	21.2%	15.3%	31.6%	15.6%	1.95%	24.4%
C(/COc1cccnc1)=N\NC1=NCCN1	-12.2%	-29.6%	-44.8%	3.7%	-21.9%	-35.9%
ClCCCCCCCCCCCl	10.9%	-2.55%	-13.2%	-11.8%	-15.2%	-8.8%
CC(N)C(=O)O (configuration not stated)	17.9% and -7.45%	-43.1% and -5.4%	8.7% and -25.4%	5.8% and 12.2%	7.65% and -26.8%	8.2% and -9.2%
O=C(CCl)N(CCO)CCO	-0.85%	1.5%	-2.4%	-30.7%	6.3%	0.95%
C=C(C)CCP(=S)(OCC)OCC	-27.9%	-18.3%	-24.2%	-22.7%	5.45%	-3.45%
O=P(O)(O)CCCP(=O)(O)O.[Zn+2]	-10.9%	-27.4%	-7.05%	-6.1%	-12.7%	29.1%
CC(=O)Nc1nc(CCl)cs1	11.8%	-1.1%	13.6%	5.55%	27.3%	9.6%
